Measurements: paper PMC4336329 (PLoS ONE, 2015)
The campaign covered roughly 310,000 compounds. About 14,000 (4.5%) showed an effect of 50% or more. Effects have a minus sign here. Many of the other results were omitted from the sample, so strong results are more common in it than they were.

Each molecule was assayed against human ether-à-go-go-related gene (hERG) potassium channel (human, UniProt Q12809) (assay: primary screen, population patch clamp on CHO cells stably expressing hERG; higher = less effect of the substance).
Sequence of human ether-à-go-go-related gene (hERG) potassium channel (Q12809 whole entry, looked up): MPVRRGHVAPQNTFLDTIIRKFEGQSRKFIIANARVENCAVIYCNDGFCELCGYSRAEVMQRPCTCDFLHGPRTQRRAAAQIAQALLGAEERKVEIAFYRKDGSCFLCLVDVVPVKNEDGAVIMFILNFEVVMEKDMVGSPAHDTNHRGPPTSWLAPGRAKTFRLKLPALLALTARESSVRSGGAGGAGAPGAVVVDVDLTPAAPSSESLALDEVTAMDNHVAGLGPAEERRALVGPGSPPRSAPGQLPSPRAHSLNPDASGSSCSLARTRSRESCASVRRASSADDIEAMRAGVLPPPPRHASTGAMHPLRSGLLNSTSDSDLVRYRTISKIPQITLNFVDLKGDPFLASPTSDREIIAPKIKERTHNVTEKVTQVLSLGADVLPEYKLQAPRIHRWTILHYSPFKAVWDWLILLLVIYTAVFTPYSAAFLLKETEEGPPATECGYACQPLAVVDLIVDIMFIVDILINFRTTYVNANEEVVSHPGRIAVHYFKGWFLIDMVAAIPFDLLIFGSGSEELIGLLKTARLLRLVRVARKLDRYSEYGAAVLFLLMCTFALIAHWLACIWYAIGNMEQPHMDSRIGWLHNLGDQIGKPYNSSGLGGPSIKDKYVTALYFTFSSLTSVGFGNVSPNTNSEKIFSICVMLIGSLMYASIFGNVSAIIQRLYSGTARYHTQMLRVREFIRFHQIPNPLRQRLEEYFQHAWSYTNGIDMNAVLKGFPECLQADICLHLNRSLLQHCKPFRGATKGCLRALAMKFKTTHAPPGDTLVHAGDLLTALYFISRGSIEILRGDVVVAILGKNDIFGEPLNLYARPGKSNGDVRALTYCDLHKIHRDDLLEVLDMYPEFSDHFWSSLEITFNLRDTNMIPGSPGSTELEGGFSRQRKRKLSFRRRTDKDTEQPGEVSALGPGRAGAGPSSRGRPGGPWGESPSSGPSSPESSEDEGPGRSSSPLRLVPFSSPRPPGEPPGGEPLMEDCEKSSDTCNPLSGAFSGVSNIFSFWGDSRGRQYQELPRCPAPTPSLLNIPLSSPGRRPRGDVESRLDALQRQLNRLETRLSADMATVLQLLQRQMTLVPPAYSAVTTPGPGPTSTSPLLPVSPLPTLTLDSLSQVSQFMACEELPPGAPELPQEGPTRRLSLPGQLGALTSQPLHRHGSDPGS
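Further: peak tail current of the secondary pulse compared with the same well before compound.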

| SMILES | hERG current change (%, negative = inhibition) at 10uM [%] |
| --- | --- |
| O=C(CCc1nnc2ccc(NCc3ccco3)nn12)Nc1ccc(F)cc1F | -4.76 |
| CCn1c(COc2ccc(Cl)cc2)nnc1SCC(=O)Nc1ccc2c(c1)OCO2 | 3.98 |
| Cc1c(Cl)cccc1NC(=O)c1cc(-c2ccco2)on1 | -0.802 |
| OC(CNC1CCCCC1)C(F)(F)F (stereo not shown) | -2.73 |
| C=CCSc1ncccc1C(=O)NCCc1ccc(Cl)cc1 | 6.54 |
| O=C1N/C(=N\N=C\c2cccs2)SC1Cc1ccc(Cl)c(Cl)c1 (stereo not shown) | 16.1 |
| COc1ccc(C)cc1NC(=O)CCN1CCN(c2ccccc2F)CC1.Cl | -19.9 |
| CSc1ccccc1NC(=O)CN(C)C(=O)c1ccc2c(c1)OCCO2 | 5.66 |
| CCOC(=O)c1c(NC(=O)Cc2ccccc2)sc2c1CC(C)(C)NC2(C)C | -52 |
| Cc1ccc(C(=O)C2=C(O)C(=O)N(Cc3cccnc3)C2c2cccc([N+](=O)[O-])c2)o1 (stereo not shown) | -9.76 |
| CCOC(=O)c1cc2c(=O)n3ccccc3nc2n(CCCOC)c1=NC(=O)C(C)(C)C | -7.42 |
| CC(C)CNC(=O)c1ccccc1-c1ccccc1C(=O)O | 19.5 |
| Cc1ccccc1C(OCCN(C(C)C)C(C)C)c1ccccc1.O=C(O)/C=C\C(=O)O (stereo not shown) | -68.3 |
| OCCC1CN(CCCc2ccccc2)CCN1Cc1ccccc1 (stereo not shown) | -64 |
| CC(=O)c1cc(-c2ccccc2)n(CCC(=O)NC2CCCC2)c1C | 0.876 |
| CC(Sc1nnc(-c2cccs2)n1-c1ccccc1)C(=O)NCc1ccco1 (stereo not shown) | -79.4 |
| Cc1ccccc1NC(=O)c1ccc([N+](=O)[O-])o1 | 11.5 |
| Cc1c(Br)c([N+](=O)[O-])nn1CC(=O)N1CCN(C23CC4CC(CC(C4)C2)C3)CC1 | -38.1 |
| CCN(C(=O)COC(=O)CSc1ccc(C(N)=O)cc1[N+](=O)[O-])C1CCCCC1 | 5.86 |
| O=C(c1ccccc1)c1ccc(C(=O)N2CCN(c3ccc(F)cc3)CC2)o1 | -78.4 |
| COc1ccc(N2CCN(C(=O)COC(=O)CCOc3cc(C)ccc3C)CC2)cc1 | 0.516 |
| Nc1cccnc1S(=O)(=O)c1ccccc1 | 13.8 |
| CN(CCn1ccnc1)Cc1cn(Cc2ccccc2)nc1-c1ccc2c(c1)OCO2 | -23.2 |
| Cc1nn2c(-c3cccc(NC(=O)c4ccco4)c3)nnc2c2ccccc12 | -5.38 |
| CC1(C)O[C@H]2CC(=O)OC[C@]23[C@H]2CC[C@@]4(C)[C@H](c5ccoc5)OC(=O)[C@H]5O[C@]54[C@]2(C)[C@@H](O)C[C@@H]13 | 17.1 |
| O=C(CSc1ccc2nnc(-c3cccnc3)n2n1)Nc1ccc(F)cc1F | -21.5 |
| COCC1CCN(C(=O)c2cc(COc3cncc(Cl)c3)on2)C1 (stereo not shown) | 5.09 |

| SMILES | hERG current change (%, negative = inhibition) at 10uM [%] |
| --- | --- |
| CCOC(=O)C1CCN(C(=O)COC(=O)c2ccccc2C(=O)c2ccc(Cl)cc2)CC1 | -50.4 |
| Cc1cc2c(c(=O)n1CCN(C)C)C(c1ccncc1)C(C#N)=C(N)O2 (stereo not shown) | 19.6 |
| CCCOc1ccc(/C=N/Nc2cc(N3CCOCC3)ncn2)c(O)c1 | 13.4 |
| Cc1[nH]nc2c1C(c1cccs1)C(C#N)=C(N)O2 (stereo not shown) | 5.07 |
| Cc1ccc(NC(=O)c2sc3nc(N4CCOCC4)c4c(c3c2N)CC(C)(C)OC4)cc1 | 5.7 |
| O=C(NCc1ccccn1)c1cc(-c2ccccc2)nc2ccccc12 | -25.2 |
| CCOc1ccc2nc(NC(=O)c3ccccn3)sc2c1 | 6.42 |
| Cc1nc2c(-c3ccc(F)cc3)c(C)nn2c(C)c1CCC(=O)N1CCC(Cc2ccccc2)CC1 | -21.2 |
| CCOc1ccccc1C(=O)N1CCC(n2nnc3cc(C(F)(F)F)ccc32)CC1 | -60 |
| O=C(C[n+]1cccc(NC(=O)c2ccccc2)c1)c1ccccc1.[Br-] | -18.1 |
| CCCCNC(=O)C1CCC(CNS(=O)(=O)c2c(C)cc(C)cc2C)CC1 (stereo not shown) | 3.09 |
| O=C(CSc1nc2ccccc2s1)Nc1ncccn1 | 13.4 |
| O=[N+]([O-])c1ccc(S(=O)(=O)N2CCC3(CC2)OCCN3S(=O)(=O)c2cccs2)cc1 | -50.4 |
| CN(C)CCCNCC(=O)Nc1ccc(Cl)cc1C(=O)c1ccccc1.O=C(O)C(=O)O | -69 |
| N=C1C(c2ccccc2)=C(O)CN1Cc1ccco1 | 6.39 |
| CCCCC(CC)CNC(=O)C1CCCN(S(=O)(=O)c2cnc[nH]2)C1 (stereo not shown) | 3.45 |
| COCCCn1c(=O)c2sccc2n2c(CCCC(=O)N(C)Cc3ccco3)nnc12 | -22.8 |
| O=C(CSc1nnc(CNC(=O)c2cccs2)o1)NC1CCCCC1 | -24 |
| Cc1ccc(C(=O)N2CCCC(Nc3ccc(C)c(C)c3)C2)c(=O)[nH]1 (stereo not shown) | -50.3 |
| CCOc1ccc(OCCOCCN2CCCC2)cc1.O=C(O)C(=O)O | 0.376 |
| O=C(COc1ccc(S(=O)(=O)N2CCOCC2)cc1)NCC1CCCO1 (stereo not shown) | -15.1 |
| COCCCNC(=O)c1cc(-c2cccnc2)nc2ccc(S(=O)(=O)N3CCCCCC3)cc12 | 30.6 |
| Cc1noc(C)c1COc1cccc(C(=O)OCC(=O)N2CC(=O)Nc3ccccc32)c1 | -0.541 |
| CCn1c(SCC(=O)N2CCCCC2)nc(O)cc1=O | -7.46 |
| COC(=O)c1c(NC(=O)COC(=O)c2ccc(NC(=O)CC#N)cc2)sc2c1CCCCC2 | 17.6 |
| Cc1cc(N2CCN(C)CC2)n2cc(-c3ccc(F)cc3)nc2n1 | -87.6 |
| COc1ccc(N=C2SCC(c3ccc(C)cc3)=NN2CCO)cc1 | -9.63 |

| SMILES | hERG current change (%, negative = inhibition) at 10uM [%] |
| --- | --- |
| COc1cccc(CN2CCC(C(=O)N3CCN(c4ccccc4F)CC3)CC2)c1 | -53 |
| CC(C)CCN1CCN(CCCc2ccccc2)CC1CCO (stereo not shown) | -46.6 |
| O=C(Nc1ccccc1F)NC1CCN(Cc2nnnn2Cc2ccc(F)cc2)CC1 | -69.2 |
| Cc1ccccc1CSCCNC(=O)CCSc1ccccc1 | 2.74 |
| O=C(/C=C/c1cccc([N+](=O)[O-])c1)NCCSCc1c(Cl)cccc1Cl | -11.9 |
| CC(C)Sc1ccc([N+](=O)[O-])cc1C(=O)Nc1ccncc1 | -11.7 |
| COc1ccc(CCNC(=O)CCCOc2ccc(Cl)cc2)cc1OC | -15.3 |
| O=C(NCCN1CCOCC1)c1ccc([N+](=O)[O-])cc1[N+](=O)[O-] | -0.151 |
| O=C(Nc1ccccc1C(=O)Nc1ccc2c(c1)OCO2)c1cccs1 | 3.6 |
| CCC(C)NCCCCOc1cc(C)cc(C(C)C)c1 (stereo not shown) | -54.9 |
| O=C(Nc1cccc(Cl)c1)Nc1cc(S(=O)(=O)N2CCOCC2)ccc1N1CCCC1 | -38.9 |
| CCOc1cccc(OCCCCn2ccnc2)c1 | -9.04 |
| Nc1nc2nonc2nc1N | 15.3 |
| COc1ccc(CNC(=O)COC(=O)c2ccc3ncsc3c2)cc1OC | 14.5 |
| CC(=O)Nc1ccc(NC(=O)C(C)OC(=O)CCC(=O)c2ccc(F)cc2)cc1 (stereo not shown) | -7.13 |
| Cc1ccc(S(=O)(=O)NCc2ccc(C(=O)NCCN(Cc3ccccc3)C(C)C)cc2)cc1 | -36.4 |
| CCN(CC)C(=O)C1CCN(Cc2ccc(OCc3ccccc3)cc2)CC1.O=C(O)C(=O)O | -48.7 |
| CCc1ccc(S(=O)(=O)N/N=C\c2ccc3c(c2)OCO3)cc1 | 9.85 |
| Cl.Nc1ncnc2nc[nH]c12 | 4.95 |
| CCC(=O)c1ccc(OCC(=O)OCC(=O)N2CCc3ccccc3C2)cc1 | -24.8 |
| O=C(CN1CCN(c2ccccc2)CC1)c1ccc2cc[nH]c2c1 | 11.4 |
| CCOc1ccc(CC(=O)OCn2nnc3ccccc3c2=O)cc1 | 11.4 |
| O=C(NCC(c1cccnc1)N1CCN(c2ccccc2)CC1)OCc1ccccc1 (stereo not shown) | -45.9 |
| Cn1ccnc1C(=O)c1cc(=O)c2ccccc2o1 | 8.14 |
| COc1ccc(CN2CCCC(CO)(Cc3ccc(F)cc3)C2)c(OC)c1OC (stereo not shown) | -71.1 |
